The text below walks through data of the supplement of paper PMC4709259.

Assay [1] has as its system Jurkat. Nature of the assay: mean cell size (FSC-A) relative to DMSO control (fraction of control); higher = larger cells. The note with it: 48 h. An outline of the steps: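 Jurkat cells seeded at 600 cells/µl were incubated 1 h, then exposed for 48h to the Enzo Screen-Well FDA Approved Drug Library v2.0 at 25µM in 0.9% (v/v) final DMSO. Drugs that cut counts below 20% of controls were diluted 10-fold and retested, down to 25nM. Cell count and mean cell size (forward scatter area) were read on an Accuri C6 flow cytometer, relative to solvent-only controls. Plates held 6-12 controls; values are means of 3 biological replicates.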

Assay [2] deals with Jurkat. Nature of the assay: cell count relative to DMSO control (fraction of control); higher = more cells (less growth inhibition). The note with it: 48 h.

Counter-ions that a name gives are not always drawn. ± gives the standard deviation.

Molecule `Nc1ccc(S(N)(=O)=O)cc1` [Sulfanilamide] (concentration: 25 µM) had a mean cell size in the assay on Jurkat [1] of 0.925 ± 0.018. The cell count in the assay on Jurkat [2] was determined as 0.546 ± 0.18.
Take `CC(=O)Oc1ccccc1C(=O)Nc1ncc([N+](=O)[O-])s1` [Nitazoxanide] (concentration: 2.5 µM): the mean cell size with Jurkat [1] was determined as 0.9325 ± 0.0054. The same molecule registered a cell count with Jurkat [2] of 0.862 ± 0.091.
For `NNc1nncc2ccccc12` [Hydralazine·HCl] (concentration: 25 µM), in that order: 0.98 ± 0.075 and 0.537 ± 0.045.
Take `CC(=O)OCC(=O)[C@@]1(O)CC[C@H]2[C@@H]3CCC4=CC(=O)CC[C@]4(C)[C@H]3[C@@H](O)C[C@@]21C` [Hydrocortisone Acetate] (concentration: 25 µM): the mean cell size in the assay on Jurkat [1] stood at 0.959 ± 0.045. In the assay on Jurkat [2], this molecule showed a cell count of 0.716 ± 0.12.
In the case of `CC1(C)O[C@@H]2C[C@H]3[C@@H]4C[C@H](F)C5=CC(=O)C=C[C@]5(C)[C@@]4(F)[C@@H](O)C[C@]3(C)[C@]2(C(=O)CO)O1` [Fluocinolone Acetonide] (concentration: 25 µM), the mean cell size in the assay on Jurkat [1] is 0.958 ± 0.037. Besides, the cell count in the assay with Jurkat [2] was 0.55 ± 0.08.
For `CCCC(CCC)C(=O)O` [Valproate·Na] (concentration: 25 µM), in that order: 0.999 ± 0.025 and 1.01 ± 0.096.
As to `NS(=O)(=O)c1cc2c(cc1C(F)(F)F)NCNS2(=O)=O` [Hydroflumethiazide] (concentration: 25 µM), the mean cell size in the assay with Jurkat [1] amounted to 0.944 ± 0.048. The same molecule registered a cell count with Jurkat [2] of 0.681 ± 0.17.
On to `Cc1ccc(C)c(OCCCC(C)(C)C(=O)O)c1` [Gemfibrozil] (concentration: 25 µM), for which the mean cell size in the assay on Jurkat [1] came out at 0.956 ± 0.026. This molecule also came in with a cell count in the assay on Jurkat [2] of 0.91 ± 0.048.
On the same counts, the results for `C[C@H]1COc2c(N3CCN(C)CC3)c(F)cc3c(=O)c(C(=O)O)cn1c23` [Levofloxacin·HCl] (concentration: 25 µM) are 0.936 ± 0.022 and 0.904 ± 0.066.
On to `CN1CCN(CCCN2c3ccccc3Sc3ccc(C(F)(F)F)cc32)CC1` [Trifluoperazine·HCl] (concentration: 2.5 µM), for which, in the assay on Jurkat [1], the mean cell size came out at 1.072 ± 0.01. The cell count in the assay on Jurkat [2] was found to be 0.776 ± 0.13.
Turning to `CCC[C@H](N[C@@H](C)C(=O)N1[C@H](C(=O)O)C[C@@H]2CCCC[C@@H]21)C(=O)OCC` [Perindopril Erbumine] (concentration: 25 µM), in the assay with Jurkat [1], the mean cell size was determined as 0.995 ± 0.051. This molecule displayed a cell count with Jurkat [2] of 0.637 ± 0.091.
In the case of `OC[C@H]1O[C@@H](O[C@@H]2[C@@H](CO)OC(O)(CO)[C@H]2O)[C@H](O)[C@@H](O)[C@H]1O` (mixture of isomers) [Lactulose] (concentration: 25 µM), the mean cell size in the assay with Jurkat [1] came out at 0.938 ± 0.046. For the same molecule, the cell count in the assay on Jurkat [2] is 0.56 ± 0.15.
On the same counts, the results for `C[N+]1(C)[C@@H]2CC[C@H]1C[C@@H](OC(=O)C(O)c1ccccc1)C2` (stereo partly drawn) [Homatropine Methylbromide] (concentration: 25 µM) are 0.9418 ± 0.0067 and 0.565 ± 0.018.
In turn, `CC(=O)NS(=O)(=O)c1ccc(N)cc1` [Sulfacetamide·Na] (concentration: 25 µM) registered a mean cell size in the assay with Jurkat [1] of 0.951 ± 0.038. Moreover, in the assay on Jurkat [2], the cell count was 0.78 ± 0.07.
The molecule `Nc1ncnc2c1ncn2[C@@H]1O[C@H](CO)[C@@H](O)[C@H]1O` [Adenosine] (concentration: 25 µM) gave a mean cell size with Jurkat [1] of 1 ± 0.041. The molecule further registered a cell count in the assay with Jurkat [2] of 0.73 ± 0.082.
On to `Clc1ccc(CSC(Cn2ccnc2)c2ccc(Cl)cc2Cl)cc1` (stereo not drawn) [Sulconazole Nitrate] (concentration: 25 µM), for which the mean cell size with Jurkat [1] came out at 0.953 ± 0.023. The cell count with Jurkat [2] worked out at 0.923 ± 0.11.
In the assay with Jurkat [1], `O=C(O)COCCN1CCN([C@H](c2ccccc2)c2ccc(Cl)cc2)CC1` [Levocetirizine Dihydrochloride] (concentration: 25 µM) registered a mean cell size of 0.961 ± 0.039. Moreover, in the assay on Jurkat [2], the cell count amounted to 0.91 ± 0.068.
For `O=P(O)(O)C(O)(Cc1cccnc1)P(=O)(O)O` [Risredonic Acid] (concentration: 25 µM), the mean cell size with Jurkat [1] stood at 0.964 ± 0.048. The cell count in the assay on Jurkat [2] came out at 0.428 ± 0.091.
On the same counts, the results for `CCCCCOc1ccc(-c2cc(-c3ccc(C(=O)N[C@H]4C[C@@H](O)[C@@H](O)NC(=O)[C@@H]5[C@@H](O)[C@@H](C)CN5C(=O)[C@H]([C@H](O)CC(N)=O)NC(=O)[C@H]([C@H](O)[C@@H](O)c5ccc(O)c(OS(=O)(=O)O)c5)NC(=O)[C@@H]5C[C@@H](O)CN5C(=O)[C@H]([C@@H](C)O)NC4=O)cc3)no2)cc1` [Micafungin] (concentration: 25 µM) are 0.993 ± 0.031 and 0.52 ± 0.081.
Consider `COc1ccccc1OCCNCC(O)COc1cccc2[nH]c3ccccc3c12` (stereo not drawn) [Carvedilol] (concentration: 25 µM), for which, in the assay on Jurkat [1], the mean cell size is 1.01 ± 0.014. The cell count in the assay on Jurkat [2] was 0.39 ± 0.034.
With `Nc1ccc(C(=O)NCC(=O)O)cc1` [Aminohippurate·Na] (concentration: 25 µM), the mean cell size in the assay on Jurkat [1] came out at 0.995 ± 0.044. Also, in the assay with Jurkat [2], the cell count was 0.792 ± 0.089.
`CN(N=O)C(=O)N[C@@H]1[C@@H](O)[C@H](O)[C@@H](CO)O[C@@H]1O` [Streptozocin] (concentration: 25 µM) registered a mean cell size in the assay with Jurkat [1] of 0.939 ± 0.014. Moreover, in the assay with Jurkat [2], the cell count worked out at 0.897 ± 0.034.
On to `COc1cc2nc(N3CCN(C(=O)c4ccco4)CC3)nc(N)c2cc1OC` [Prazosin·HCl] (concentration: 2.5 µM), for which the mean cell size in the assay on Jurkat [1] is 1.03 ± 0.056. The same molecule had a cell count with Jurkat [2] of 0.484 ± 0.18.
In the assay with Jurkat [1], `COc1ccccc1OCC(O)COC(N)=O` (stereo not drawn) [Methocarbamol] (concentration: 25 µM) yielded a mean cell size of 0.969 ± 0.057. The molecule further showed a cell count with Jurkat [2] of 0.715 ± 0.14.
